Screening data deposited in PubChem BioAssay by several laboratories.
Most compounds without a hit are left out; they make up all but 5% or so of the library.
SENP7 inh – blocks the human protease SENP7; Q9BQF6; recombinant SENP7, Z-RLRGG-aminoluciferin luminescence, 40 min; inhibition, % at 5 µM; 330,000 compounds, 1.5% hits;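 active = inhibition above about 50% at the single test dose, limit read from the data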;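 note: plate controls were DMSO with enzyme for no effect and no enzyme buffer wells for full effect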
Target sequence (Q9BQF6 706-1050 limits assumed): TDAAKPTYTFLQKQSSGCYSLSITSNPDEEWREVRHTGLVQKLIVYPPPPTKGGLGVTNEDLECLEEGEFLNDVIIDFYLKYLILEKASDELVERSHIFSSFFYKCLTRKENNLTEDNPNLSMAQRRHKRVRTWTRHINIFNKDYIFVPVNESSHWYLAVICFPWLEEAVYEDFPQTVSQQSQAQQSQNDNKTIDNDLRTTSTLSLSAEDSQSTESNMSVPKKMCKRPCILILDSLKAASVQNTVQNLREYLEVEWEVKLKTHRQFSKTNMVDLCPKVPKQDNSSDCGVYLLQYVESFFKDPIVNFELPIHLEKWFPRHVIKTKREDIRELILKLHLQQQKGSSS
SENP8 block-1 – SENP8 (human) protease inhibition; Q96LD8; recombinant SENP8, Nedd8 substrate fluorescence; inhibition, % at 20 µM; 360,000 compounds, 0.64% hits; AID 602440; in the data active = inhibition mostly above about 40%, no sharp cut-off; inactive = mostly below about 27%
Target sequence (Q96LD8 whole entry, looked up): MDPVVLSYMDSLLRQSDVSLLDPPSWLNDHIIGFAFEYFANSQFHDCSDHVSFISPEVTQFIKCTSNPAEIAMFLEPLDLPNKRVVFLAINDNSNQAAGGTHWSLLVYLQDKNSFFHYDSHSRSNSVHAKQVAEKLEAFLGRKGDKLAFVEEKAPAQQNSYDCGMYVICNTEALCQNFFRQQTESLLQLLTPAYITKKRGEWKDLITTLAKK
SENP6 inh – SENP6 protease inhibition; Q9GZR1; Recombinant SENP6 catalytic domain, aminoluciferin luminescence; inhibition, % at 10 µM; 330,000 compounds, 1.8% hits; AID 2599;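 active = inhibition above about 50% at the single tested dose, limit read from the data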;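 note: plate controls were DMSO wells with enzyme for no effect and DMSO wells lacking enzyme for full effect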
SENP8 block-2 – blocks the human protease SENP8; Q96LD8; purified SENP8, Z-RLRGG-aminoluciferin cleavage, luminescence; inhibition, % at 10 µM; 330,000 compounds, 1.2% hits; AID 2540; in the data active = inhibition above about 50%
AHR act – activates the human aryl hydrocarbon receptor; 320,000 compounds, 2.5% hits; AHR-responsive luciferase reporter cells, luminescence; activation, % at 5 µM; AID 2796; in the data active = activation above about 47%;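 note: 0% = vehicle wells and 100% = reference agonist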
EBI2 block – antagonists of human EBI2 receptor | P32249 | EBI2 beta-arrestin recruitment, luminescence, 7a,25-OHC stimulated | inhibition, % at 5 µM | 360,000 compounds, 0.81% hits | AID 651636; in the data active = inhibition above about 38%;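 note: enzyme fragment complementation signal reports receptor beta-arrestin coupling in cells; 0% = agonist plus DMSO wells and 100% = wells without agonist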
An asterisk follows results filed as active; i = inactive; . = no result given.

SMILES | SENP7 inh | SENP8 block-1 | SENP6 inh | SENP8 block-2 | AHR act | EBI2 block
C=C1CC(Cn2cc(Br)c(=O)[nH]c2=O)(c2ccc(-c3ccccc3)cc2)OC1=O (stereo unspecified) | . | 5 | . | . | . | 84*
O=C(/C=C1\OCc2ccccc21)OCc1ccccc1 | . | 18 | . | . | . | 8
C=CCn1c(SCC(=O)N2CCN(C(=O)OCC)CC2)nc2c([nH]c3ccccc32)c1=O | . | -26 | . | . | . | 5
O=C(NC(=S)Nc1cccc(Cl)c1Cl)C1CC1 | -2 | -6 | 2 | 0 | 52* | 1
Cc1cccc(NC(=O)c2ccc(COc3cccc4ccccc34)o2)n1 | 13 | -42 | -10 | -12 | 71* | -5
OC(c1ccc(-c2ccccc2)cc1)c1ncc(-c2ccc(F)cc2)[nH]1 (stereo unspecified) | . | 10 | . | . | . | 5
COc1ccc(CC(=O)NNc2ncnc3c2cnn3-c2ccccc2)cc1 | 0 | -4 | -11 | -1 | 51* | -15
Cc1ccc(N=Nc2c(N)nn3c(N)c(C#N)c(C)nc23)cc1 | -3 | 28 | -12 | -7 | 75* | 14
Cc1ccc(N=Nc2c(N)nn3c(C)cc(C)nc23)cc1 | -13 | 29 | 0 | -4 | 58* | 1
CC(=O)c1ccc(Nc2cc(C)nc3nc(C)nn23)cc1 | 6 | -17 | 6 | 5 | 0 | -7
COc1ccc(Oc2ccc(/C=C/C(=O)c3ccc(O)cc3)cc2[N+](=O)[O-])cc1 | 2 | 21 | -15 | -26 | -1 | 79*
CCc1cc(=O)[nH]c(SCCC(F)=C(F)F)n1 | -7 | 3 | -20 | -8 | -1 | -13
CC(C)(C)CC(=O)Nc1cccc(-c2cn3cccnc3n2)c1 | -9 | -368 | -3 | 0 | 48* | -3
C=CCNC(=O)C1CC1(c1cccc(C)c1)c1cccc(C)c1 (stereo unspecified) | 5 | 6 | 7 | 10 | 0 | 8
Cc1ccc(NC(=O)N2CCc3ccccc3C2)cc1C | -4 | 4 | -11 | -4 | . | 9
CCOc1ccc(NC(=O)c2nsc(Cl)c2Cl)cc1 | 35 | 27 | -33 | 18 | 28 | -5
CC1=C(C(=O)OCc2ccccc2)C(c2ccccc2OS(=O)(=O)c2ccc([N+](=O)[O-])cc2)NC(=O)N1CCCC(=O)O (stereo unspecified) | -2 | 20 | -12 | -2 | 0 | -42
N/C(=N\OC(=O)Cc1cccc2ccccc12)c1ccccn1 | -9 | 24 | -18 | -11 | 11 | -5
O=C(CSc1nc2ccccc2[nH]1)c1c[nH]c2ccccc12 | 3 | 26 | -10 | -4 | -1 | -7
CC1=NN(c2ccccc2)C(=O)/C1=C\c1cc(C)n(C)c1C | -2 | 44* | 15 | 3 | 54* | -9
Cc1nn(-c2ccccn2)c2c1C(=O)C(Br)CC2 (stereo unspecified) | . | 66* | . | . | . | -19
Nc1cccc(CCc2nc3cc4ccccc4cc3[nH]2)c1 | -5 | -3 | -11 | -9 | 62* | 11
COc1ccccc1NC(=O)Nc1sccc1-c1nc2ccccc2s1 | -8 | -108 | -7 | -4 | 33 | 3
Cc1ccc(C)c(OCC(=O)Nc2cccc(C(=O)O)c2)c1C | 29 | 8 | 20 | 15 | 5 | 4
COC(=O)CC/C(O)=C1\C(=O)CC(C)(C)CC1=NCc1nc2ccccc2[nH]1 | 1 | 9 | 2 | 3 | -2 | -13
SMILES | SENP7 inh | SENP8 block-1 | SENP6 inh | SENP8 block-2 | AHR act | EBI2 block
Cc1ccccc1Nc1nc(N)nc(CSc2nnnn2-c2ccccc2)n1 | 6 | 8 | 17 | -2 | 5 | -3
CCCc1cc(C(=O)Nc2cc(OC)c(Cl)cc2OC)no1 | -4 | 4 | -13 | 9 | 62* | -1
O=C(Cn1ccc2cc(S(=O)(=O)N3CCCC3)ccc21)NCc1ccco1 | -11 | 4 | -3 | -16 | 1 | -4
CN1C2C=C(N(CCc3c[nH]c4ccccc34)C(=O)c3ccc(Cl)cc3)CC1CC2 (stereo unspecified) | 12 | 0 | -82 | -7 | 16 | 61*
Cc1cc(/C=C\c2ccccc2)nc2ccccc12 | 39 | -197 | 44 | 23 | 62* | 20
CN(C)/C=N/c1nc2nccc(-c3cccnc3)n2n1 | -3 | -399 | -5 | -10 | 58* | 1
O=C(O)CN1C(=O)/C(=C\c2cc(Br)ccc2OCc2ccc(Cl)cc2Cl)SC1=S | 8 | -4 | 10 | 14 | 64* | -3
O=c1c(O)c(-c2ccc3c(c2)OCO3)oc2ccccc12 | 13 | i | 3 | -11 | 69* | -5
Cc1cc(NC(=O)c2c(Br)c(C)nn2C)no1 | 0 | 16 | -28 | 3 | 6 | -9
Cc1ccccc1NCC(=O)N=Nc1c(O)[nH]c2ccc([N+](=O)[O-])cc12 | -2 | 24 | 3 | 3 | 9 | 14
CCOc1[nH]n(-c2ccc(Cl)cc2)c(=O)c1C=NCc1cccnc1 | -5 | 22 | -20 | -16 | 56* | 13
Cc1noc(C)c1C(=O)Nc1nc2ccccc2s1 | 98* | -45 | 97* | 94* | . | -5
CCc1nnc(NC(=O)c2cc(-c3ccncc3)nc3ccccc23)s1 | 9 | 18 | -2 | 3 | 62* | -11
CCCCCCSc1cc(-c2nc3cnccn3c2NCc2ccccc2)ccc1OC | -2 | i | -10 | -5 | 49* | 15
Cc1nc(C(F)(F)F)ccc1C(=O)NCC(O)c1ccccc1 (stereo unspecified) | 6 | 11 | -3 | 0 | 71* | 7
COc1cc(S(=O)(=O)N(C)C2CCCCC2)c(C)cc1C | . | 2 | . | . | . | -3
O=C(COc1cc(Cl)c(Cl)cc1Cl)Nc1ccncc1 | -5 | 21 | -3 | -3 | -3 | 4
NC(=O)c1cc(Br)cc2c3c([nH]c12)CCCC3 | -6 | 0 | -10 | -9 | 64* | -15
Clc1ccccc1-c1nn2c(Cn3cnc4ccccc43)nnc2s1 | 9 | 28 | -9 | 3 | 16 | -7
COc1ccc(-c2nc3ncccn3c2Br)cc1 | 26 | -389 | 35 | 22 | 29 | -20
CCn1nc(NC(=O)c2ccncc2)c2cc3ccc(C)cc3nc21 | 9 | -246 | 10 | -11 | 12 | 4
c1ccc(Nc2nc(-c3ccncc3)cs2)cc1 | 17 | -7 | 34 | 1 | 14 | 21
COc1cccc(NC(=O)c2ocnc2C)c1 | 42 | 8 | 48 | 14 | 7 | -8
COc1ccc(-c2cc(C(F)(F)F)c3c(n2)sc2c(O)cc(=O)[nH]c23)c(OC)c1 | -7 | -398 | -4 | 4 | 70* | 2
O=C(NCCCn1ccnc1)c1ccc2ccccc2c1 | -7 | 1 | 2 | -9 | 60* | 15
Cc1cc(N2C(=O)c3ccc(C(=O)Nc4ccccc4O)cc3C2=O)no1 | -5 | 12 | 5 | -5 | 17 | -4
O=C(N/N=C/c1cc2c(cc1Cl)OCO2)c1cc(-c2ccccc2)n[nH]1 | -3 | -106 | 21 | -4 | 34 | 2
C=CCn1c(=N)n(CC(=O)O)c2ccccc21 | 10 | 11 | 18 | -6 | 1 | -13
